Hits are enriched below; roughly 3.4% of the tested compounds scored in any of these assays.
TEAD-YAP block = TEAD-YAP interaction inhibition; HEK-TIYL cells, TEAD-Gal4/YAP UAS-luciferase luminescence; inhibition, % at 9.12 µM; 640,000 compounds, 1.4% hits; AID 1259422; in the data active = inhibition above about 32%
GPR151 activ = human GPR151 activation; AID 1508602; activation, % at 11.2 µM; PathHunter beta-arrestin GPR151 cells, luminescence; Q8TDV0; 650,000 compounds, 1% hits; in the data active = activation above about 4.9%
FBW7 activator = activators of human E3 ligase FBW7; Q969H0; AlphaScreen FBW7–phospho-cyclin E peptide binding, activator screen; normalized activity (activation), % at 26.1 µM; AID 1259310; 650,000 compounds, 0.13% hits; in the data active = normalized activity above about 1.9%;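 also: purified mutant Fbw7 with reduced substrate affinity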
MITF primary = human MITF inhibition, primary screen. 650,000 compounds, 0.91% hits. AlphaScreen MITF homodimerization, bead proximity signal. inhibition, % at 2.6 µM; in the data active = inhibition above about 50%
GPR151 confirm = confirmation of human GPR151 activators; shares compounds with GPR151 activ; activation, % at 11.2 µM; 6,700 tested, under 10 active; GPR151 PathHunter beta-arrestin cells, luminescence, 90 min; % of EA-reagent control over plate median;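 active = mean percent activation across replicates above the confirmation screen cutoff of 4.91%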
GPR119 ag = activates human GPR119 in a GPR151 counter-screen; shares compounds with GPR151 activ; GPR119 PathHunter beta-arrestin cells, luminescence, 90 min; 0 = compound-well median, 100 = enzyme-acceptor control; activation, % at 11.2 µM; 6,700 compounds, 0.3% hits;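 active = mean percent activation in the counterscreen above 29.09%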;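 also: counterscreen on off-target GPR119 to flag nonselective hits from the GPR151 activator screen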
Large screens that a line does not name were inactive (follow-up assays come after a bar, where shown); ! = repeats disagree.

COc1ccc2[nH]c3c(c2c1)CCN=C3C	GPR151 activ 5.6 (no result: TEAD-YAP block) | GPR151 confirm inactive | GPR119 ag inactive
COc1ccc(N2CCN(Cc3cccc(OC)c3)CC2)cc1	none
O=C(CCCN1CCC2(CC1)C(=O)N(Cc1cccc(F)c1)CN2c1ccccc1)c1ccc(F)cc1	GPR151 activ 6.7 (no result: TEAD-YAP block) | GPR151 confirm inactive | GPR119 ag inactive
CC(=O)OCC(=O)[C@H]1CC[C@H]2[C@@H]3CC[C@H]4C[C@H](O)CC[C@]4(C)[C@H]3C(=O)C[C@]12C	GPR151 activ 6.2 (no result: TEAD-YAP block) | GPR151 confirm inactive | GPR119 ag inactive
CCOC(=O)C1=C(C)OC(N)=C(C#N)C12C(=O)N(CC(N)=O)c1ccccc12 (centres undefined)	none
Cc1ccccc1C(=O)Nc1ccc(C#N)c(Cl)c1	none
CCOC(=O)C1=C(N)Oc2cc(O)ccc2C12C(=O)N1c3c(cccc32)C(C)CC1(C)C (centres undefined)	none
